Assay: Wnt pathway potentiators raising nuclear beta-catenin – imaging, WNT3A-conditioned medium, mouse C2C12, NPC library, primary screen (AID 1117326); further: reference of the scale not given here
Settings: stimulation, at 2 µM, stronger effect = higher value
For `COC(=O)Nc1nc2ccc(C(=O)C3CC3)cc2[nH]1`, the nuclear beta-catenin stimulation was 54.5%.
`Oc1ccc(C(O)CNCCCCCCNCC(O)c2ccc(O)c(O)c2)cc1O` (centres undefined) gave a nuclear beta-catenin stimulation of -2.3%.
With `CC(=O)OC[C@H]1O[C@@H](OC(C)=O)[C@H](OC(C)=O)[C@@H]1OC(C)=O` the nuclear beta-catenin stimulation was -1.5%.
In the case of `Cc1ccccc1N=Nc1ccc(N=Nc2c(O)ccc3ccccc23)c(C)c1`, the nuclear beta-catenin stimulation is reported as 5.4%.
With `Nc1ccc(C(=O)OCC(O)CO)cc1` (centres undefined) the nuclear beta-catenin stimulation was 3.7%.
In the case of `NNc1nnc(NN)c2ccccc12`, the nuclear beta-catenin stimulation is reported as 1.4%.
`Cc1ncc(CO)c(C=O)c1O` showed a nuclear beta-catenin stimulation of 0.6%.
`CCOC(=O)c1cc(=O)c2c(OCC(COc3cccc4oc(C(=O)OCC)cc(=O)c34)OC(=O)[C@@H](N)CCCCN)cccc2o1` showed a nuclear beta-catenin stimulation of 1.2%.
`CN(C)[C@@H]1C(=O)C(C(=O)NCN2CCCC2)=C(O)[C@@]2(O)C(=O)C3=C(O)c4c(O)cccc4[C@@](C)(O)C3C[C@@H]12` (some centres undefined) gave a nuclear beta-catenin stimulation of 3.1%.
`Nc1nc(=O)n([C@@H]2O[C@H](CO)[C@@H](O)[C@@H]2F)cc1I` showed a nuclear beta-catenin stimulation of 1.8%.
With `OCC(O)CS` (centres undefined) the nuclear beta-catenin stimulation was 0.8%.
For `Nc1ccc(/C=C/c2ccc(N)cc2S(=O)(=O)O)c(S(=O)(=O)O)c1`, the nuclear beta-catenin stimulation was 0.9%.
Compound `CC(=O)Nc1ccn(C2COC(COC(=O)c3ccccc3)O2)c(=O)n1` (centres undefined) has a nuclear beta-catenin stimulation of -0.9%.
Compound `COC1=C(OC)C(=O)C(CC=C(C)CCC=C(C)CCC=C(C)CCC=C(C)CCC=C(C)CCC=C(C)CCC=C(C)CCC=C(C)CCC=C(C)CCC=C(C)C)=C(C)C1=O` has a nuclear beta-catenin stimulation of 1.2%.
With `NC[C@H]1O[C@H](O[C@H]2[C@@H](O)[C@@H](O[C@H]3O[C@H](CO)[C@@H](O)[C@H](N)[C@@H]3O)[C@H](N)C[C@@H]2N)[C@H](N)C[C@H]1O` the nuclear beta-catenin stimulation was 1.4%.
In the case of `Cc1ccc(O)c(-n2nc3ccccc3n2)c1`, the nuclear beta-catenin stimulation is reported as -0.3%.
For `Nc1c(NC/C=C\COc2cc(CN3CCCCC3)ccn2)c(=O)c1=O`, the nuclear beta-catenin stimulation was -1.1%.
In the case of `CCCCNC(=O)NS(=O)(=O)c1ccc(N)cc1`, the nuclear beta-catenin stimulation is reported as 0.7%.
Compound `CC(=O)c1cc2ccccc2s1` has a nuclear beta-catenin stimulation of 1.1%.
`NS(=O)(=O)c1ccc(Cl)c(S(N)(=O)=O)c1` showed a nuclear beta-catenin stimulation of -1%.
`CC(C)Cc1ccc(CC(=O)O)cc1` showed a nuclear beta-catenin stimulation of -0.2%.
`NCC(=O)O` gave a nuclear beta-catenin stimulation of 4%.
With `CC12CCC(C[N+](C)(CCC[N+](C)(C)C)C1)C2(C)C` (centres undefined) the nuclear beta-catenin stimulation was 0%.
With `CN(C)C(=O)CNC(=O)Cc1ccccc1` the nuclear beta-catenin stimulation was 2.4%.
Compound `Cc1cccc(N(C)C(=S)Oc2ccc3c(c2)CCC3)c1` has a nuclear beta-catenin stimulation of -1.8%.
With `COc1cc2c(cc1OC)C(C(C(=O)N(CCc1ccc(OC)c(OC)c1OC)CCc1ccc(OC)c(OC)c1OC)c1ccccc1)=NCC2` (centres undefined) the nuclear beta-catenin stimulation was 8.3%.
`O=C1CCC(C(=O)O)N1` (centres undefined) gave a nuclear beta-catenin stimulation of 2.3%.
`O=Cc1ccc(O)c(O)c1O` showed a nuclear beta-catenin stimulation of 1.9%.
With `O=S(c1cc(Cl)cc(Cl)c1O)c1cc(Cl)cc(Cl)c1O` the nuclear beta-catenin stimulation was -1.3%.
`CC(C)(C)c1cc(C=O)cc(C(C)(C)C)c1O` showed a nuclear beta-catenin stimulation of 4.1%.
Work on `CN(CC1(C)CCCO1)S(=O)(=O)c1ccc(Cl)c(S(N)(=O)=O)c1` (centres undefined) yielded a nuclear beta-catenin stimulation of -1.9%.
With `CCCCC(C)(O)CC=C[C@H]1[C@H](O)CC(=O)[C@H]1CCCCCCC(=O)OC` (some centres undefined) the nuclear beta-catenin stimulation was 2.4%.
`C=CCOc1cc(Cl)ccc1C(=O)NCCN(CC)CC` gave a nuclear beta-catenin stimulation of 0.3%.
Compound `CC(=O)SCC(CC(=O)c1ccc(C)cc1)C(=O)O` (centres undefined) has a nuclear beta-catenin stimulation of -0.4%.
`CCCCNc1ccc(C(=O)OCCN(CC)CC)cc1` showed a nuclear beta-catenin stimulation of 1.7%.
Work on `C/C=C(/C(=C/C)c1ccc(OC(C)=O)cc1)c1ccc(OC(C)=O)cc1` yielded a nuclear beta-catenin stimulation of 2.9%.
In the case of `O=C(Nc1ccc(Oc2ccc(Cl)cc2)c(Cl)c1)c1cc(I)cc(I)c1O`, the nuclear beta-catenin stimulation is reported as 1.3%.
`CC(=O)Nc1ccc(OC(=O)c2ccccc2OC(C)=O)cc1` gave a nuclear beta-catenin stimulation of 14%.
Work on `O=C(/C=C/c1ccccc1)OCc1ccccc1` yielded a nuclear beta-catenin stimulation of 0.1%.
